Source: PubChem
Only some compounds are listed: those with a hit (about 19% of all), similar ones and a draw of the others.
HT1080 IDH1KD tx: HT-1080 IDH1 knockdown cell toxicity (counter line); HT-1080 IDH1 knockdown viability, ATP luminescence, 48 h; Potency, µM (top dose mostly 46.1 µM), hits mostly cytotoxic; 2% of 360,000 active
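CellTiter-Glo luminescence after 48 h compound exposure at 37 degrees C of IDH1-knockdown HT-1080 cells in 5% FBS RPMI. %Activity scaled between DMSO wells and cell-free media wells, with curves fitted and assigned curve classes.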
DT40 TDP1 no CPT: qHTS for Inhibitors of human tyrosyl-DNA phosphodiesterase 1 (TDP1): qHTS in cells in absence of CPT; DT40 Tdp1-/- hTDP1 cells, no CPT, ATP luminescence, 48 h; Potency, µM (highest dose often 46.2 µM), actives largely listed as inhibitors; 15% of 420,000 active; AID 686978, 2013; note: nearly all actives have a fitted effect of over 55% in size
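Chicken DT40 Tdp1-/- cells complemented with human TDP1, screened without camptothecin (DMSO vehicle only), 400 cells/well. Compounds pin-transferred, cells incubated at 37 °C for at least 48 hr. Growth read as ATP-dependent luminescence (CellTiter-Glo, 30 min at RT).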
TDP1 cell CPT: growth inhibition of DT40 Tdp1-/-;hTDP1 cells with camptothecin (screen for TDP1 inhibitors) | Potency, µM (titrated, usually from 46.2 µM), most hits filed as inhibitors | chicken DT40 Tdp1-/-;hTDP1 cells + 20 nM CPT, ATP luminescence, 48 h | AID 686979 | 12% of 420,000 active; note: nearly all actives have a fitted effect of over 55% in size
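Chicken DT40 Tdp1-/- cells complemented with human TDP1, 400 cells/well, exposed to compounds plus 20 nM camptothecin for at least 48 h at 37 C; viability read as ATP content by CellTiter-Glo luminescence.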
HT1080-NT tox: kills 2HG-producing HT-1080-NT fibrosarcoma cells; HT-1080-NT fibrosarcoma viability, CellTiter-Glo ATP luminescence, 48 h; Potency, µM (highest dose often 46.1 µM), hits mostly cytotoxic; 1.6% of 360,000 active; AID 686970;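 note: NT is the 2HG producing partner of a matched IDH1 knockdown line; nearly all actives have a fitted effect of over 55% in size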
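Viability by CellTiter-Glo luminescence after 48 h compound exposure at 37C of HT-1080-NT cells (750/well, RPMI, 5% FBS). % activity scaled between DMSO wells and medium-only wells, then curve-fitted and categorized by curve class.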
IL-1B inflam inh: inflammasome signaling inhibition, IL-1 beta readout; THP-1 LPS/ATP IL-1B secretion, AlphaLISA, 16 h; hits give low values; activity change, % at 57.5 µM; 4.7% of 360,000 active; AID 743279; in the data active = activity change below about -50%; inconclusive = mostly about -30% to -49%
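Secreted IL-1B measured by AlphaLISA bead assay after 16 h compound exposure of THP-1 cells; compounds (final up to 57.5 uM) added 1 h before LPS (250 ng/mL) and ATP (1.25 mM) stimulation; lower signal means less secretion.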
Hits are given with their value; – = inactive; ? = inconclusive; · = no result given; [ ] = dose if it differs, or a comment. Unless noted, calls come from the whole dose curve; as a rule, active = well fitted curve in the direction sought with a large enough effect; inconclusive = small, poorly fitted or top-dose-only effect, or another doubt; inactive = no such curve, though single readings can be large; an effect the other way counts as inactive or inconclusive.

SMILES | HT1080 IDH1KD tx | DT40 TDP1 no CPT | TDP1 cell CPT | HT1080-NT tox | IL-1B inflam inh
O=C(C(=O)c1cc(Br)ccc1O)c1cc(Br)ccc1O | 2.9µM | 23µM | ? | 3.7µM | -84
CC(C)(C)OC(=O)N1CCC(c2c(C(=O)NCCN3CCC(Cc4ccccc4)CC3)cnn2-c2cccc(Cl)c2)CC1 | · | 3.7µM | 5.8µM | · | ·
CC(=O)N1CCc2cc(Br)cc(S(=O)(=O)N3CCCCCC3)c21 | – | – | – | – | –
CC(C)(CO)Nc1nc(N2CCCC2)nc(N2CCCC2)n1 | – | 21µM | ? | – | –
O=C(N/N=C/c1cccs1)c1n[nH]c2c1CCCC2 | 15µM | 21µM | ? | 21µM | –
COc1cc2c(cc1OC)C(c1ccc(-c3ccc(Cl)cc3Cl)o1)=NCC2 | 23µM | 0.92µM | 1.2µM | ? | ?
O=C(CN1C(=O)CSc2ccc(S(=O)(=O)N3CCCCC3)cc21)NCc1ccc(F)cc1Cl | · | ? | 23.1µM | · | ·
O=C(C1CCN(c2ncnc3c2nc2n3CCCCC2)CC1)N1CCN(c2ccccc2)CC1 | · | 21µM | ? | · | ·
FC(F)(F)c1ccccc1-c1cncnc1-n1ccnc1 | · | – | – | · | ·
COc1ccc(C/C(C)=N/NC(=S)Nc2ccccc2)cc1 | – | ? | ? | – | –
COc1ccc(S(=O)(=O)N2CCN(c3cnccn3)CC2)cc1OC | – | ? | ? | – | ?
O=C(NCc1ccc(F)c(F)c1)c1cccc2c(-c3cccnc3)coc12 | ? | ? | ? | – | -63
COc1ccc(NC(=O)C2(C)CCN2C(=O)Cc2ccc(Cl)cc2Cl)cc1OC (stereo not given) | – | 20.6µM | 18.4µM | – | –
C[n+]1ccccc1/C=C/c1cc(Br)ccc1O | – | – | – | – | –
Cc1ccc(CNC(=O)c2cc3c(-c4ccc(Cl)cc4)nn(C)c3s2)o1 | – | ? | ? | – | ?
O=c1[nH]c(CN2CCCCC2)ccc1O | – | – | – | – | –
O=C(Nc1ccc([N+](=O)[O-])cc1)Nc1ccc2c(c1)OCCO2 | – | 15µM | ? | – | -68
C=C1NN(CC2CC2)C(=O)N1c1ccc(OCc2ccccc2)cc1 | · | 13µM | ? | · | ·
NC(=O)Nc1ccc(C(=O)OCC(=O)N2CCCC2=O)cc1 | – | – | – | –[9.24 µM] | –
O=C(N/N=C/c1cccnc1)c1cc(-c2ccccc2Cl)nc2ccccc12 | – | 4.6µM | ? | – | –
CCOc1ccccc1NC(=O)c1cc(S(=O)(=O)NC2CCCC2)ccc1F | · | ? | – | · | ·
O=C(CC12CC3CC(CC(C3)C1)C2)NC1CC1 | – | – | – | – | –
N#Cc1c(-c2ccccc2)nc(-c2ccccc2)nc1N1CCOCC1 | – | ? | – | – | ?
Cn1c(=O)c2c(O)c([N+](=O)[O-])c(=O)n(C)c2n(C)c1=O | – | – | – | – | –
CCC(=O)N1CCc2cc(S(=O)(=O)NC(Cc3ccccc3)C(=O)O)ccc21 (stereo not given) | – | – | – | – | –
SMILES | HT1080 IDH1KD tx | DT40 TDP1 no CPT | TDP1 cell CPT | HT1080-NT tox | IL-1B inflam inh
O=C(NNc1ccc(O)cc1)c1ccc(Br)cc1 | 4.11µM | 11.6µM | 20.6µM | ? | –
CCN1C(=O)C(CC(=O)Nc2ccc(F)cc2)N(CCCN2CCN(c3ccc(F)cc3)CC2)C1=S (stereo not given) | ? | 14.6µM | 14.6µM | 29.1µM | ?
CCC(C)Nc1sc(S(=O)(=O)CC)nc1S(=O)(=O)c1ccc(C)cc1 (stereo not given) | · | – | – | · | ·
CCc1ccc(C(=O)Nn2cnc3ccccc3c2=O)cc1 | – | – | – | – | –
c1ccc(-n2nnnc2Sc2ncnc3sc4c(c23)CCCC4)cc1 | – | 3.3µM | 4.1µM | – | –
O=C(Cn1ncn2c(cc3ccccc32)c1=O)NCc1ccc(F)cc1 | · | 4.11µM | 5.8µM | · | ·
Cc1ccc2c(c1)c(N=Nc1cccc(C(=O)O)c1)c(O)n2C | – | – | ? | – | –
CC(SC1=NCCS1)C(=O)Nc1nnc(-c2ccc(Cl)cc2)s1 (stereo not given) | – | 20.6µM | 14.6µM | – | ?
CCSc1ccc([C@@H]2[C@H]3C(=O)N(C)C(=O)[C@H]3[C@]3(C(=O)OC)CCCCN23)cc1 | ? | 16µM | ? | – | –
Cc1nc(SCC(=O)NCCN2C(=O)CSC2=O)nc(C)c1C | – | – | – | – | –
COc1cc(Nc2ccn3nccc3n2)cc(OC)c1OC | – | – | ? | – | –
NS(=O)(=O)c1cccc(NS(=O)(=O)c2cccc(C(F)(F)F)c2)c1 | – | – | – | – | –
COc1cc(CCN2C(=O)N[C@@H](CCc3ccccc3)C(C(C)=O)=C2C)cc(OC)c1OC | – | 23.1µM | ? | – | –
O=S(=O)(c1cccc2c(I)cccc12)N1CCCNCC1 | · | 8.2µM | 13µM | · | ·
COc1ccccc1OCC(O)Cn1c(=N)n(Cc2ccccc2)c2ccccc21 (stereo not given) | – | 8.2µM | 21µM | ? | -73
CC(NC(=O)CCCCCCN1C(=O)c2ccccc2C1=O)c1ccc2c(c1)CCCC2 (stereo not given) | – | ? | 23µM | – | –
CC(=O)c1cccc(NC(=O)COC(=O)c2n[nH]c3ccccc23)c1 | – | ? | – | ? | –
CCCCCC(=O)Nc1cccc(C2=NOC3(C2)C[C@H](C(N)=O)N(C(=O)c2ccccc2C(=O)c2ccccc2)C3)c1 (stereo not given in full) | – | ? | ? | – | –
CCOC(=O)c1c(NC(=O)c2ccc(S(=O)(=O)N3CCC(C)CC3)cc2)sc2c1CCN(C(C)C)C2 | · | 14.6µM | 23.1µM | · | ·
COc1ccc(CCNC(=O)C2(C)CCC(=O)N2Cc2ccc(F)cc2Cl)cc1OC (stereo not given) | – | – | – | – | –
Cc1ccc(NC(=O)CCC(=O)NNC(=O)/C=C/C(=O)O)c(C)c1 | – | – | – | – | –
COc1ccccc1CNC(=O)c1ccc(NC2=NC3CS(=O)(=O)CC3S2)cc1 (stereo not given) | – | – | – | – | –
CCOC(=O)C1=CC[C@@H](c2ccccc2)N(S(=O)(=O)c2ccc(C)cc2)[C@@H]1C#N | ? | ? | ? | – | ?
COc1ccc(C(C)(O)c2nc(-c3ccoc3)cs2)cc1 (stereo not given) | – | ? | ? | – | –
COc1cc2nc(N(CCCN(C)C)C(=O)c3ccc(S(=O)(=O)N(C)C4CCCCC4)cc3)sc2cc1OC | – | 16µM | ? | – | -79
SMILES | HT1080 IDH1KD tx | DT40 TDP1 no CPT | TDP1 cell CPT | HT1080-NT tox | IL-1B inflam inh
CCOC(=O)c1ccc(S(=O)(=O)NNC(=O)COc2ccc(C)cc2)cc1 | – | – | – | – | –
Cc1ccc(-n2nc3c(=O)n(CC(=O)NCCc4ccco4)nc(C)c3c2C)cc1 | – | – | ? | – | –
COc1cc(-c2cc(NC(C)=O)c3ncc(-c4cc(OC)c(OC)c(OC)c4)n3c2)cc(OC)c1OC | 13µM | 7.31µM | 8.2µM | 23.1µM | –
CC1(C)CC2(CCO1)OC(=O)CC2C(=O)Nc1ccccc1Cl (stereo not given) | – | ? | ? | ? | –
CC(C)(CC(=O)N1CCN(c2ccc(Cl)cc2)CC1)CC1=NS(=O)(=O)c2ccccc2N1 | – | 12µM | 18µM | ? | -51
O=C(c1ccccc1)N(Cc1ccco1)Cc1cccs1 | · | 13µM | ? | · | ·
CC1=NN(C(=O)c2ccccc2Cl)C(O)(c2cccnc2)C1 (stereo not given) | – | 5.8µM | ? | – | –
O=C(Cn1c(=O)nc(-c2ccccc2)c2ccccc21)NCCCc1ccccc1 | · | ? | – | · | ·
O=C(c1cnccn1)N1CCC[C@@]2(CCN(Cc3ccccc3)C2)C1 | · | – | – | · | ·
